Data published in PubChem BioAssay.
The source made the active and inactive calls.

Columns and labels:
[1] = biological target: Albumin (Bos taurus) (UniProt P02769); test: bovine serum albumin binders on microarray, profiling panel, artefact control for SMM control protein annotation, biochemical, small-molecule microarray, Alexa647 label, 635/667 nm fluorescence (AID 1118); conditions: BSA-A647 binding, fluorescence 635 nm, higher = more signal;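 further: score merges 667 nm emission intensity and signal-to-noise per printed compound spot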
[2] = small-molecule microarray binders of probe aXIP, primary screen, biochemical, NeuroSMM set, 635/667 nm fluorescence (AID 1119); conditions: higher = more signal, called active from +8 up or from −8 down;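 further: probe is the protein aXip251-270 applied at 1 µg/mL to compound-printed slides; binding of probe to printed compounds measured as 667 nm fluorescence plus signal to noise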
[3] = small-molecule binders of probe aNOTCH3, primary screen, biochemical, small-molecule microarray, 635/667 nm fluorescence (AID 1120); conditions: higher = more signal;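 further: probe is a biotin-tagged antibody raised against NOTCH3 rather than NOTCH3 protein; score merges spot fluorescence near 667 nm with spot signal to noise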
[4] = small-molecule binders of probe aNOTCH2, primary screen, biochemical, small-molecule microarray, 635/667 nm fluorescence (AID 1121); conditions: higher = more signal;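 further: score merges feature fluorescence read at 667 nm with its signal to noise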
[5] = biological target: Carbonic anhydrase 2 (Homo sapiens) (UniProt P00918); test: CAII small-molecule binders, profiling panel, biochemical, small-molecule microarray, Alexa647-labelled CAII (AID 1122); conditions: CAII-A647 binding fluorescence, higher = more signal
[6] = COS7 lysate on small-molecule microarray, probe aHis, 635 nm (AID 1123); conditions: COS7 cell lysate, fluorescence, higher = more signal;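 further: z-score combines 667nm fluorescence intensity with signal-to-noise per printed compound spot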
[7] = compound binding in COS7 lysate, probe aLAP1, primary screen, cell lysate, small-molecule microarray (AID 1124); conditions: probe aLAP1, fluorescence, higher = more signal;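 further: lysate comes from COS7 cells expressing LAP1 and is applied at 0.3 µg/mL; score merges spot fluorescence near 667 nm with signal-to-noise over triplicate slides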
[8] = system: Sam68 (KHDRBS1); test: Sam68 small-molecule binders, primary screen, biochemical, small-molecule microarray, 635 nm fluorescence (AID 1125); conditions: small-molecule microarray binding, higher = more signal;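 further: score merges 667 nm channel intensity with signal to noise over triplicate slides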
[9] = system: Chordin-like protein 2 (CHRDL2); test: CHRDL2 small-molecule binders, primary screen, biochemical, small-molecule microarray, 635 nm fluorescence (AID 1126); conditions: small-molecule microarray binding, fluorescence 635 nm; higher = more signal;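 further: printed compound slides probed with Chrdl2 protein at 4 µg/mL for 1 h at 4 C; score merges 667 nm emission intensity with signal to noise over three replicate slides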
[10] = biological target: Concanavalin-A (Canavalia ensiformis) (UniProt P02866); test: ConA small-molecule binders, primary screen, artefact control for SMM control protein annotation, biochemical, small-molecule microarray, Alexa647 label, 635 nm (AID 1127); conditions: ConA-A647 binding fluorescence, higher = more signal;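 further: z combines 667 nm emission intensity with signal-to-noise across three replicate slides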
[11] = anti-His antibody binders, primary screen, artefact control for SMM control protein annotation, biochemical, small-molecule microarray, 635 nm fluorescence (AID 1128); conditions: anti-His Alexa647 antibody binding, higher = more signal;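 further: score merges feature fluorescence with signal-to-noise for each printed compound spot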
[12] = system: Human papillomavirus type 1a E7 protein (residues 1-88); test: HPV1a E7 small-molecule binders, primary screen, biochemical, small-molecule microarray, residues 1-88, 635 nm (AID 1129); conditions: small-molecule microarray binding, fluorescence 635 nm; higher = more signal
[13] = biological target: Focal adhesion kinase 1 (Homo sapiens) (UniProt Q05397); test: small-molecule microarray binders of FAK, primary screen, biochemical, 635/667 nm fluorescence, BSA, DTT (AID 1130); conditions: PTK2 binding, 635 nm fluorescence, higher = more signal;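 further: composite of spot emission at 667 nm and signal to noise over triplicate slides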
[14] = system: Fibrinogen (Alexa647-labelled); test: fibrinogen binders on compound microarrays, profiling panel, artefact control for SMM control-protein annotation, biochemical, small-molecule microarray, 635/667 nm fluorescence (AID 1131); conditions: fibrinogen-A647 binding fluorescence, higher = more signal;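 further: z-score merges 667 nm fluorescence with per-spot signal-to-noise over triplicate slides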
[15] = biological target: Follistatin (Homo sapiens) (UniProt P19883); test: follistatin binders on small-molecule microarrays, primary screen, biochemical, small-molecule microarray, 635/667 nm fluorescence (AID 1132); conditions: FST binding, 635 nm fluorescence, higher = more signal
[16] = biological target: Fibroblast growth factor 2 (Homo sapiens) (UniProt P09038); test: FGF2 binders on small-molecule microarrays, primary screen, biochemical, small-molecule microarray, 635/667 nm fluorescence (AID 1133); conditions: small-molecule microarray binding, FGF2, fluorescence 635/667; higher = more signal
[17] = mitochondrial membrane potential change in A549 cells, profiling panel, cell-based, JC-1 fluorescence, basal, 24 h, 100 nL (AID 1138); conditions: higher = more signal;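 further: A549 lung adenocarcinoma cells under basal conditions with no added stimulus; test concentration not given here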
[18] = system: Lefty1; test: Lefty1 binders on small-molecule microarrays, primary screen, biochemical, small-molecule microarray, 635/667 nm fluorescence (AID 1139); conditions: small-molecule microarray binding, fluorescence 635/667; higher = more signal
[19] = system: wheat germ agglutinin (Triticum aestivum), Alexa647-labelled; test: wheat germ agglutinin binders on compound microarrays, profiling panel, artefact control for SMM control-protein annotation, biochemical, small-molecule microarray, 635/667 nm fluorescence (AID 1140); conditions: WGA-A647 binding, 635 nm fluorescence, higher = more signal;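 further: score merges 667 nm feature emission with signal to noise over triplicate slides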
[20] = biological target: Luciferin 4-monooxygenase (Photinus pyralis) (UniProt P08659); test: firefly luciferase enzyme inhibitors, primary screen, biochemical, luminescence, purified enzyme, 2006 set (AID 1141); conditions: SteadyGlo luminescence, 30 min, higher = more signal, called active from +8 up or from −8 down;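 further: cell-free assay with purified firefly luciferase at 100 ng per well in PBS; test concentration not given here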
Luciferin 4-monooxygenase (Photinus pyralis), sequence (P08659 whole entry, looked up): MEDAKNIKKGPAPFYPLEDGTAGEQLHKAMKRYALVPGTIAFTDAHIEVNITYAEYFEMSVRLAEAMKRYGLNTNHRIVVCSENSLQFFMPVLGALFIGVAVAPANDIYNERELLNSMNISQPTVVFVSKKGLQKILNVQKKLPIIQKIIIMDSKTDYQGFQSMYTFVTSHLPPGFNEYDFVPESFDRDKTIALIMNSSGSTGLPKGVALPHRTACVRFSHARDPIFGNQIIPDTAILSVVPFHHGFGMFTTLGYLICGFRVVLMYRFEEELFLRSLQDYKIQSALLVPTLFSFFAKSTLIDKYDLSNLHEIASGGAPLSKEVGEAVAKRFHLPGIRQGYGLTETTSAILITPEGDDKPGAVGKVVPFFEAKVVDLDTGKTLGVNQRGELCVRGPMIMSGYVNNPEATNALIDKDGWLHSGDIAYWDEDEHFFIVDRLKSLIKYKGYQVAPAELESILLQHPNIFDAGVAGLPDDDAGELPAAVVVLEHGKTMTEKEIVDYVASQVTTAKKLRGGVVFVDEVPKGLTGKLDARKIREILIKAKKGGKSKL

Albumin (Bos taurus), sequence (P02769 whole entry, looked up): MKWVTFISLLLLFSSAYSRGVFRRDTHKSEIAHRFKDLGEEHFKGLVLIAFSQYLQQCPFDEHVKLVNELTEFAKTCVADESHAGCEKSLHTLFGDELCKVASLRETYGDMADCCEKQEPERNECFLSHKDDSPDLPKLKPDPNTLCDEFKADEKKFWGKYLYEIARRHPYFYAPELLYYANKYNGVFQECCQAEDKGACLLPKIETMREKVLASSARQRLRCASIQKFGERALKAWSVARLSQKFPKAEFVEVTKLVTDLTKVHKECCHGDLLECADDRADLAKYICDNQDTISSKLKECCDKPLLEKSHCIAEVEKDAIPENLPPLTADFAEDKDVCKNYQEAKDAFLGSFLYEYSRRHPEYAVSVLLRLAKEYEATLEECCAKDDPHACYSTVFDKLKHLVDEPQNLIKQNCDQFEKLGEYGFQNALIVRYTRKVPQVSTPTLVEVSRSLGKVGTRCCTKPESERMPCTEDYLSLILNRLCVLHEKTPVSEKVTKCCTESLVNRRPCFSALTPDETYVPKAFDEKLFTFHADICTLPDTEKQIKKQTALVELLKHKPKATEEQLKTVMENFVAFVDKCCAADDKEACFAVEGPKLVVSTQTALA
Follistatin (Homo sapiens), sequence (P19883 whole entry, looked up): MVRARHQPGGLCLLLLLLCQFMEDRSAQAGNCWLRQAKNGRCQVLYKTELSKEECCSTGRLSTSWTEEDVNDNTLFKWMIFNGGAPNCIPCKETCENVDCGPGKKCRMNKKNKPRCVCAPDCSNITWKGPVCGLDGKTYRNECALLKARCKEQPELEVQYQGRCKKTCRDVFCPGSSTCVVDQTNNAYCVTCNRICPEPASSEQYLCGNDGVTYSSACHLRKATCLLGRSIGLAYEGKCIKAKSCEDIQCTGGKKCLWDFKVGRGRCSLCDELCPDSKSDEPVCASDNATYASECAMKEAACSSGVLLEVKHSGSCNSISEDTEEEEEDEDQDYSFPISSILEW
Concanavalin-A (Canavalia ensiformis), sequence (P02866 whole entry, looked up): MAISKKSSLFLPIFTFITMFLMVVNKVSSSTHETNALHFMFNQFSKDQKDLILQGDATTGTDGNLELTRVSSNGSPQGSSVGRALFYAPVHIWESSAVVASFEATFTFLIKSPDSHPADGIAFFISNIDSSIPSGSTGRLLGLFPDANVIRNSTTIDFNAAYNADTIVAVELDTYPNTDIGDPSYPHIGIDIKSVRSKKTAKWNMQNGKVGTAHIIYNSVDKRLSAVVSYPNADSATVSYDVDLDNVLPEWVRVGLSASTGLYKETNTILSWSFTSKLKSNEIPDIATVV
Focal adhesion kinase 1 (Homo sapiens), sequence (Q05397 whole entry, looked up): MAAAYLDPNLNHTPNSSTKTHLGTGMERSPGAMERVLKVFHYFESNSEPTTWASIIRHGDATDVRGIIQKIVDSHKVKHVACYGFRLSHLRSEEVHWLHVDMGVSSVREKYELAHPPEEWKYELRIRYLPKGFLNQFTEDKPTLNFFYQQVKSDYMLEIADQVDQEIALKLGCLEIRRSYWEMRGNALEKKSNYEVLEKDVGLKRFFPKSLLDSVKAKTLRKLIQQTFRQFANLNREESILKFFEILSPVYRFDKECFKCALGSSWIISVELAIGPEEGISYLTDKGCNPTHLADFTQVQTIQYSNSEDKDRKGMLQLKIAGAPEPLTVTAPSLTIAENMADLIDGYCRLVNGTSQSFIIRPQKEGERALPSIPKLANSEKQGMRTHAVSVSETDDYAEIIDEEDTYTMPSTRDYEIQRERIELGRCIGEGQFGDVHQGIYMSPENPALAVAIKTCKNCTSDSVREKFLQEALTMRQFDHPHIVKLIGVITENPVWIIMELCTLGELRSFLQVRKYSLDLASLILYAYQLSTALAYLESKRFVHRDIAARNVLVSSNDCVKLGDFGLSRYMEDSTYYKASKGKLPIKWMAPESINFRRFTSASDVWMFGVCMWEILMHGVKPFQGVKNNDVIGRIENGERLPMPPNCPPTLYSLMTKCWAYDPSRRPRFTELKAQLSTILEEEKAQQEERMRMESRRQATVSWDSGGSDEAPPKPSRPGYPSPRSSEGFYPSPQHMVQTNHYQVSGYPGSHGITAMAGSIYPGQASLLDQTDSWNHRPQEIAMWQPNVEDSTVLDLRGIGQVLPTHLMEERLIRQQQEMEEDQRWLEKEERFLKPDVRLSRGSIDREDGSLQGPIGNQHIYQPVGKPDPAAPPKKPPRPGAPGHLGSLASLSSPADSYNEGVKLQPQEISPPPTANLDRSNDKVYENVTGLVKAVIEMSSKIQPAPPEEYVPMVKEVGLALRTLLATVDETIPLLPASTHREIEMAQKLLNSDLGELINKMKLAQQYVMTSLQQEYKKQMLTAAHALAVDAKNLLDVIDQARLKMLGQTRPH
Fibroblast growth factor 2 (Homo sapiens), sequence (P09038 whole entry, looked up): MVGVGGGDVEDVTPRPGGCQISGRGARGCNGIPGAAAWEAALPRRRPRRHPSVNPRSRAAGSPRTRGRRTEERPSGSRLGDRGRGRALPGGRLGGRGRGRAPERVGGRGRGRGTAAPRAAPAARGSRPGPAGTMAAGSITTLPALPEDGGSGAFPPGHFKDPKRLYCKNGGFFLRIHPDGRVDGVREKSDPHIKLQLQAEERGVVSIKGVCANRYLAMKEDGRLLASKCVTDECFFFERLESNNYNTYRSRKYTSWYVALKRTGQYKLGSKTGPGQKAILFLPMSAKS

Row | Structure (SMILES) | composite z-score [1] | composite Z-score [2] | composite z-score [3] | composite z-score [4] | composite z-score [5] | composite z-score [6] | composite z-score [7] | composite z-score [8] | composite z-score [9] | composite z-score [10] | composite z-score [11] | composite z-score [12] | composite z-score [13] | composite z-score [14] | composite z-score [15] | composite z-score [16] | z-score [17] | composite z-score [18] | composite z-score [19] | z-score [20]
1 | COC(=O)[C@]1(Cc2ccccc2)N=C(c2ccc(OCCCO)cc2)O[C@@H]1c1ccccc1CN=[N+]=[N-] | -0.847 | 0.384 (inactive) | 0.0259 | -0.0017 | 0.403 | 1.98 | -0.0103 | 0.745 | 0.214 | 0.656 | 1.12 | 1.16 | 0.687 | 0.415 | 1.44 | 0.702 | -1.74 | 0.0393 | 0.418 | -1.44 (inactive)
2 | COc1ccc([Si](C)(C)[C@@H]2[C@@H](CC(=O)N(CCO)Cc3ccccc3)O[C@]3(C(=O)N(Cc4ccc(N5C(=O)c6cccc7cccc5c67)cc4)c4ccccc43)[C@H]2C)cc1 | -0.806 | 0.267 (inactive) | 0.0496 | -0.126 | 0.283 | 1.12 | 0.284 | 0.956 | 0.307 | 1.12 | 2.39 | 0.65 | 0.369 | 0.674 | 0.552 | 0.943 | -0.216 | 0.449 | 0.934 | -0.389 (inactive)
3 | CN(C)CCCC[C@@H]1NC(=O)[C@H]2C[C@@H](C(=O)O)[C@@H](c3ccc(O)cc3)N2C1=O | 0.705 | 3.89 (inactive) | 1.65 | 0.68 | 0.946 | 4.01 | 1.31 | 1.33 | 1.48 | 1.24 | 3.85 | 1.31 | 1.99 | 1.04 | 1.52 | 1.83 | -0.447 | 1.63 | 1.65 | -0.367 (inactive)
4 | OCCCC1=CC(c2ccc(CN3CCCC3)cc2)N(Cc2cccc(OC(F)(F)F)c2)CC1 (stereo not given) | 0.465 | 0.451 (inactive) | 0.0642 | -0.0907 | -0.0985 | 0.251 | -0.309 | -0.0506 | 0.248 | -0.796 | -0.299 | -0.377 | 0.213 | -0.575 | 0.611 | 0.215 | 1.17 | 0.326 | -0.227 | -0.222 (inactive)
5 | O=C1C=C(c2ccccc2)C(=O)C2=C1CC([C@H]1Oc3ccccc3S(=O)(=O)N3CCC[C@@H]13)=CC2 | 0.0895 | 0.506 (inactive) | -0.0918 | -0.0485 | -0.248 | -0.227 | -0.247 | 0.13 | 0.121 | 0.0457 | -0.105 | 0.154 | -0.263 | -0.472 | 0.316 | 0.669 | -1.32 | 0.132 | 0.145 | -1.49 (inactive)
6 | CC(C)C(=C=CC[C@H](O)c1ccccc1OCCO)C[C@H](O)COCc1ccccc1 | 0.435 | -0.392 (inactive) | -0.122 | -0.172 | 0.736 | 1.08 | 0.565 | 0.24 | -0.163 | 0.377 | 1.12 | -0.141 | -0.27 | -0.513 | -0.0978 | 0.107 | 0.742 | 0.346 | 0.133 | -0.961 (inactive)
7 | NC(=O)N1C(=O)C2C(C1=O)C1C=C(CCCO)C2C(C2CC2)N1Cc1sc2ccccc2c1Cl (stereo not given) | 0.758 | 0.121 (inactive) | -0.0362 | -0.15 | 0.616 | 1.19 | 0.979 | 1.15 | -0.0285 | 1.11 | 2.4 | 0.802 | 0.284 | 0.795 | 0.539 | 0.983 | 0.898 | 0.587 | 0.661 | -2.2 (inactive)
8 | CC(C)C[C@@H]1NC(=O)[C@@H]2C[C@H](C(=O)NCCCCCCNC(=O)CS)[C@H](c3cccc(OCCO)c3)N2C1=O | -0.256 | 0.491 (inactive) | 0.248 | -0.123 | 0.228 | 1.94 | 0.252 | 1.29 | 1.36 | 0.862 | 1.74 | 1.26 | 0.114 | 0.892 | 1.42 | 1.71 | -0.0497 | 1.44 | 0.875 | -0.986 (inactive)
9 | CCCc1cc2c(n1CCc1ccc(Cl)cc1)C(C)C1CN(C(=O)c3ccccc3)C(C)(C(=O)OC)C21 (stereo not given) | 1.03 | 0.313 (inactive) | 0.201 | 0.203 | 0.862 | 2.94 | 1.07 | 1.03 | -1.75 | 1.16 | 1.6 | 1.22 | 1.96 | 1.02 | 0.114 | -1.41 | 1.25 | -0.766 | 1.34 | -0.548 (inactive)
10 | CCCC=C(CCC)[C@@H](NC(=O)OCC(C)C)c1ccc(C(=O)OC)cc1 | -0.0782 | -0.773 (inactive) | -0.0328 | -0.15 | 0.133 | 0.141 | 0.35 | 0.687 | 0.436 | 0.256 | 0.403 | 0.717 | 1.16 | 0.441 | -0.133 | 0.462 | 0.744 | 0.704 | 0.0477 | 2.34 (inactive)
11 | C=CCC(OC(C)=O)[C@@H]1[C@@H](N(Cc2cc3ccccc3o2)C(=O)c2cccc3ccccc23)c2cc(OCCCO)ccc2N1C(=O)c1ccc2ccccc2n1 (stereo not given in full) | 0.423 | -0.315 (inactive) | 0.0155 | -0.147 | 0.112 | -0.197 | 0.637 | 0.31 | 0.0615 | -0.495 | -0.164 | -0.332 | 0.169 | -0.137 | 0.403 | 0.285 | -0.0913 | 0.496 | -0.0075 | -0.305 (inactive)
